Out of some 340,000 compounds screened, about 2,100 (0.62%) were called active.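 Rule for the calls: active = first-screen hits whose inhibition reached a set limit at any dose in the follow-up dose series; inconclusive = inhibition above the set first-screen limit but never retested; inactive = the rest.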 Only a sample is shown. Results with a measured potency or affinity are listed apart.
Target: Rac GTPase-activating protein 1 (Homo sapiens) (UniProt Q9H0H5)
Assay: blockers of MgcRacGAP-driven Rac1 GTP hydrolysis – biochemical, ADP Hunter fluorescence, primary and confirmatory, confirmation (AID 624330);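 note: fluorescence reports GDP produced by GAP-driven GTP hydrolysis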
Conditions: MgcRacGAP-stimulated Rac1 GTP hydrolysis, at 30 µM, active compounds read high, GST-tagged Rac1 F28L mutant substrate

Rac GTPase-activating protein 1 (Homo sapiens), sequence (Q9H0H5 whole entry, looked up): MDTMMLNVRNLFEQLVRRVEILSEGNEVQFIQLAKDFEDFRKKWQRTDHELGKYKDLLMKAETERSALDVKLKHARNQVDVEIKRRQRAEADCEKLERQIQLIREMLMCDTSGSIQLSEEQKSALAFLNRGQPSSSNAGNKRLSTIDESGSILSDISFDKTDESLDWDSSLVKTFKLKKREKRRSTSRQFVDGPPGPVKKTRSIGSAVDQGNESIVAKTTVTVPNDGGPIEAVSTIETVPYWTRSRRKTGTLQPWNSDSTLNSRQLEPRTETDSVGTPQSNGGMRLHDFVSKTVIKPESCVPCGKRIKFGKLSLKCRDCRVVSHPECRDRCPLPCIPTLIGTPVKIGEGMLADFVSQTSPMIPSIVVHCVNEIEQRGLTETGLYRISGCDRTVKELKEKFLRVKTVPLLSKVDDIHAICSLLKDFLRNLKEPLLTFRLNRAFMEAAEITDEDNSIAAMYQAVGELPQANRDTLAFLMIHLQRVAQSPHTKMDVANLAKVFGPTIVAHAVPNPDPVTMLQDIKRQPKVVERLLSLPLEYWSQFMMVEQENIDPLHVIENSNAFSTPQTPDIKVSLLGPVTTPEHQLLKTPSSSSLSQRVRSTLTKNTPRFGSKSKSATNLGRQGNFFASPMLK

inhibition, inactive:
O=[N+]([O-])c1ccc(S(=O)(=O)N2CCN(Cc3ccco3)CC2)cc1 15.9%, O=[N+]([O-])c1cccc(CN2CCN(c3ncccn3)CC2)c1 25.4%, O=C(c1c(Cl)cccc1Cl)N1CCCCCC1 7.13%, O=[N+]([O-])c1ccc(N2CCN(Cc3cccc([N+](=O)[O-])c3)CC2)cc1 0.8%, O=C(c1c(Cl)cccc1Cl)N1CCN(c2ncccn2)CC1 14.4%, O=[N+]([O-])c1cccc(CN2CCCCCC2)c1 10.9%, O=C(CN1CCN(C(=O)c2ccco2)CC1)Nc1cccc([N+](=O)[O-])c1 4.6%, O=C(c1ccco1)N1CCN(Cc2cccc(F)c2)CC1 14.6%, C[C@H](NC(=O)C1CC(=O)N(c2ccc3c(c2)OCCO3)C1)C(=O)N1CCCCC1 (some centres not stated) 7.93%, CCC(CC)NC(=O)COC(=O)c1cc(Br)ccc1Cl 7.43%, CC(C)NC(=O)CN(Cc1ccc(F)cc1)C(=O)CCC(=O)Nc1ccccn1 4.82%, CC(=O)c1ccc(N=Nc2ccc(C)cc2)cc1 3.59%, COc1ccc(C(C)=O)cc1CN1C(=O)NC2(CCCCCC2)C1=O -0.57%, Cc1ccc(S(=O)(=O)N(C)CCN(C)S(=O)(=O)c2ccc(C)cc2)cc1 6.45%, Cc1cccc(OCC(=O)N(Cc2ccc(F)cc2)C2CCS(=O)(=O)C2)c1C (configuration not stated) 9.11%, O=C(N/N=C/C(Cl)=C/c1ccccc1)c1ccccn1 2.22%, COc1ccc(-c2csc3nc(C)n(-n4cccc4)c(=O)c23)cc1OC 2.59%, CCCCOC(=O)C1=C(C)Nc2ncnn2C1c1ccc(OCC)c(OC)c1 (configuration not stated) 4.44%, CC(=O)Nc1ccc(NC(=S)NC(=O)C2CCCC2)cc1 9.09%, O=C(NNC(=O)C1CC=CCC1)c1ccccc1O (configuration not stated) -10.1%, O=C(Nc1nccs1)C1CC=CCC1 (configuration not stated) 0.32%, COC(=O)c1ccc(NC(=S)Nc2ccccc2)cc1 5.58%, COC(=O)c1ccc(NC(=S)Nc2ccc3ccccc3c2)cc1 15.3%, O=C(NC(=S)Nc1ccc(F)cc1)C1CCCCC1 6.1%, Cc1nn(Cc2ccccc2)c(C)c1NC(=O)CSc1nnc(-c2cc(Cl)ccc2O)n1C 3.78%, COc1ccccc1-c1nnc(SCC(=O)c2c(N)n(C3CC3)c(=O)[nH]c2=O)o1 4.98%, O=C(CCC1CCCN(C(=O)c2ccc3c(c2)OCO3)C1)NCc1ccc(F)c(F)c1 (configuration not stated) 6.44%, CCCC(=O)Nc1c(-c2ccccc2)c(=O)c(C)nn1-c1ccccc1 -2.47%, Cc1cccc(NC(=O)CSCc2cc(=O)n3c(C)csc3n2)c1C -9.75%, CCOCCCNC(=O)C(=O)NCCCOCC 6.87%, CCOCCCNCC(=O)NC1(C)C2CCC(C2)C1(C)C (configuration not stated) 14.5%, CC(NC(=O)CNC(=O)c1cccc(Cl)c1)c1ccccc1 (configuration not stated) 0.16%, CCCCNc1c(-c2ccc(-c3ccc(C(C)=O)cc3)c(OC)c2)nc2cc(C)ccn12 4.91%, Cc1c(Cc2ccccc2)c(=O)oc2c(C)c(OCC(=O)N[C@@H](Cc3ccccc3)C(=O)O)ccc12 1.68%, C[C@@H]1CN([C@@H](C)CO)C(=O)c2cc(NC(=O)Nc3ccc4c(c3)OCO4)ccc2O[C@H]1CN(C)S(=O)(=O)c1cn(C)cn1 11.5%, COc1ccc2c(c1)CC=C1C2CCC2(C)C(=O)C(=NO)CC12 (configuration not stated) 5.55%, CC12CCC3C(=CCc4cc(O)ccc43)C1CC(=NO)C2O (configuration not stated) 27.1%, CCN=c1scc(C)n1/N=C/c1ccc(O)c(O)c1O -35.3%, COc1cc(/C=N/N2C(=O)CSC2=S)cc(Br)c1O 24.4%, COc1cc(/C=N/N2C(C)CCCC2C)cc(Br)c1O (configuration not stated) 10.5%, CCc1n[nH]c(=S)n1/N=C/c1cc(Br)c(O)c(OC)c1 14.8%, Oc1c(Br)cc(/C=N/n2c(-c3ccccc3)n[nH]c2=S)cc1Br 17.3%, Cc1nnc(C)n1/N=C/c1cc(Br)cc(Br)c1O 13.7%, COc1cc2ncnc(NCc3ccc(F)cc3)c2cc1OC 5.92%, COc1ccc(-n2cnnc2SCC(=O)Nc2cc(C)on2)cc1 0.92%, Cc1nn(-c2nc3ccccc3[nH]2)c(N)c1-c1ccc(Cl)cc1 14.1%, COc1ccc(NC(=O)[C@@H]2CCCN2S(=O)(=O)c2cccc3cccnc23)cc1 7.98%, Cc1c(N2C(=O)CSC2c2ccc(F)cc2)c(=O)n(-c2ccccc2)n1C (configuration not stated) -1.84%, Cc1cc(C)n(CC(=O)N2N=C(C(F)F)CC2(O)C(F)F)n1 (configuration not stated) 5.91%, O=C(CC1C[C@H](C(=O)N2CCCCC2)[C@@]2(CCc3ccccc3)c3[nH]c4ccccc4c3CCN2C1=O)NCCc1ccccn1 (some centres not stated) 10.2%, CN(C)CCCn1c(=S)[nH]c2sc3c(c2c1=O)CCCC3 26.2%, CCOc1ccc(-n2c(=O)[nH]c3sc4c(c3c2=O)CCCC4)cc1 12.1%, Cc1ccc(-n2c(=S)[nH]c3sc4c(c3c2=O)CCc2ccccc2-4)cc1 4.2%, C=CCn1c(=S)[nH]c2sc3c(c2c1=O)CCCC3 13.8%, CCCn1c(=S)[nH]c2sc3c(c2c1=O)CCCC3 2.13%, CCn1c(=S)[nH]c2sc3c(c2c1=O)CCCC3 47.9%, COCCCn1c(=S)[nH]c2sc3c(c2c1=O)CCCS3 7.39%, C=CCn1c(=S)[nH]c2sc3c(c2c1=O)CCC3 14.3%, COc1ccc(/C(C)=N/NC(=S)Nc2cc(C)ccc2C)cc1 -5.64%, CCOC(=O)C1C(=O)CC(C)(O)C(C(=O)OCC)C1c1ccc([N+](=O)[O-])cc1 (configuration not stated) 11.4%, COc1ccc(N2CCN(c3nc4cc(C)ccc4cc3C=O)CC2)cc1 2.5%, Cc1ccc(C2=NN(C(=O)CSc3nc4ncc(Cl)cc4[nH]3)C(c3ccco3)C2)cc1 (configuration not stated) 5.98%, C/C(=N\NC(=O)Cn1cnc2ccccc21)c1cccs1 4.15%, COc1ccc2c3n(nc2c1)CCN=C3c1ccc(C)cc1 4.94%, COc1cccc(-c2cc(C(=O)NC3CCCCC3)no2)c1 6.22%, O=C(NCc1ccccc1)C12CC3CC(CC(Br)(C3)C1)C2 5.84%, O=C1CCC(=O)N(c2ccccc2)N1 3.91%, O=C1CCN(S(=O)(=O)c2ccccc2)N1 -45.5%, Cc1[nH]c(-c2ccc(F)cc2)cc1C(=O)N1CCN(c2cccc(Cl)c2)CC1 21.1%, COC(=O)Cn1ccc(N(C)C)c(C#N)c1=O -1.06%, CCOC(=O)N1CCN(Cc2nc(-c3ccc(Cl)cc3)no2)CC1 0.28%, CC(C)Oc1cccc(C(=O)NC(=S)Nc2ccc(Cl)c(C(=O)O)c2)c1 0.71%, O=C(CCNC(=O)C1CCN(S(=O)(=O)c2ccc(F)cc2)CC1)NCCc1ccc(Cl)cc1 1.71%, CCCN(CC(=O)Nc1ccc(F)c(F)c1F)C(=O)c1ccc2c(=O)n3c(nc2c1)CCC3 1.86%, CC1(Cc2cn(CCC#N)c3ccccc23)OCCO1 15.8%, N#CCCn1cc(CNC2CCC(O)CC2)c2ccccc21 (configuration not stated) 3.99%, CCCCCC(=O)NC(NC(=S)NC1CCS(=O)(=O)C1)C(Cl)(Cl)Cl (configuration not stated) 8.9%, Cc1cccc(OCCSc2nc(N)cc(N)n2)c1 25.9%, O=C(N/N=C/c1ccc[nH]1)c1ccc([N+](=O)[O-])cc1 13.2%, O=[N+]([O-])c1ccc(C=NNc2ccccc2)cc1 0.7%, Nc1c(N(CCO)C(=O)C2CCCC2)c(=O)[nH]c(=O)n1Cc1ccccc1 2.35%, Cc1cc(C)cc(NC(=O)C2(c3ccccc3)CC2(Cl)Cl)c1 (configuration not stated) 8.14%, COc1ccc(/C=N/N2CCN(C3c4ccccc4-c4ccccc43)CC2)cc1O 11.6%, CN(C(=O)CSc1nc2[nH]ncc2c(=O)[nH]1)c1ccccc1 2.08%, COc1cccc(N=Cc2ccc(O)cc2O)c1 8.51%, Cc1ccc(O)c(/C=N/NC(=O)c2[nH]ncc2Br)c1 0.98%, Oc1c(Br)cc(Br)cc1C=Nc1ccc2[nH]ncc2c1 17.9%, CC1(C)CC(=O)C(C=Nc2ccc3[nH]ncc3c2)=C(O)C1 6.45%, Brc1ccc2[nH]ncc2c1 3.94%, C=CCOc1ccc(C=Nc2ccc(OC)cc2)c(O)c1 12%, CCOC(=O)c1nc(NNC(C)=O)sc1C 0.96%, Cc1nc2nc(-c3cccs3)[nH]c2cc1Br 10.5%, Cc1cccc(NC(=O)c2nc(-c3ccccc3)n(-c3ccccc3)n2)c1C 10.4%, Cc1nnc(CN(C)C(=O)CC2C(=O)NCCN2Cc2ccccc2C)o1 (configuration not stated) -0.43%, Cc1nc(CNS(=O)(=O)c2cc(C)c(C)cc2C)cs1 10.2%, Nc1ccc(SCc2cccnc2)cc1 14%, CC(C)(C)OC(=O)N1CCN(C(=O)c2[nH]cnc2C(=O)Nc2ccc(Cl)cc2)CC1 8.41%

Reference: PubChem BioAssay AID624330 (Southern Research Specialized Biocontainment Screening …, 2012)
